# Compound activity as filed in PubChem.
# eIF4H inh = inhibitors of RNA binding by human eIF4H | eIF4H fluorescence polarization binding assay | 290,000 compounds, 0.94% hits | Q15056 | inhibition, % at 35 µM;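 note: calls also rest on retests at 20 µM and on dose response follow-up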
# PABP polyA inh = PABP-poly(A) binding inhibition; 290,000 compounds, 1% hits; inhibition, % at 35 µM; PABP-poly(A) RNA binding, fluorescence polarization; AID 2014; P11940;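 note: calls also rest on retests at 20 µM and on dose response follow-up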
# ALR inh = inhibitors of human sulfhydryl oxidase ALR | 290,000 compounds, 3.8% hits | inhibition, % (test concentration not listed) | purified ALR, DTT oxidation, H2O2 HRP-luminol luminescence | P55789;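 active = mean replicate inhibition above about 79%, with every replicate also reaching it, limit read from the data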
# Target sequence (P55789 whole entry, looked up): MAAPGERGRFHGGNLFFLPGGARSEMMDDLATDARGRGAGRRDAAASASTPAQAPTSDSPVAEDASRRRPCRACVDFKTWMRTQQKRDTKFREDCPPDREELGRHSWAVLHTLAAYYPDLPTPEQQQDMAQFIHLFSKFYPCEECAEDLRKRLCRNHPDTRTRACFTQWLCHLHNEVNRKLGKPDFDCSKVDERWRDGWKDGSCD
# SUMO HTRF inh = SUMOylation inhibition; P63279; HTRF SUMOylation assay, SAE1/SAE2 + UBC9, in vitro; inhibition, % at 35 µM; 290,000 compounds, 0.36% hits; AID 2006; in the data active = inhibition above about 50%, passing the limit was not always enough
# Target sequence (P63279 whole entry, looked up): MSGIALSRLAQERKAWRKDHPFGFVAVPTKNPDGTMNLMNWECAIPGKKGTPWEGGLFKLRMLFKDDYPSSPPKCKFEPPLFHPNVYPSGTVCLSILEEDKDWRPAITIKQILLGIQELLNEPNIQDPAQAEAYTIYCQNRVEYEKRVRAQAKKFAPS
# MLLE-PAM2 inh = inhibitors of microRNA-mediated deadenylation, human PABP1 MLLE binding. P11940. GST-MLLE / FITC-PAM2 fluorescence polarization. inhibition, % at 20 µM. 360,000 compounds, 0.36% hits. AID 588489; in the data active = inhibition above about 35%, passing the limit was not always enough
# Efflux pump inh = antifungal efflux pump inhibition, Nile Red retention | S. cerevisiae Candida pump triplex | inhibition, % at 10 µM | 330,000 compounds, 0.44% hits | AID 485275;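 active = plate passing quality check with inhibition over a set limit, or well fluorescence over plate mean plus 4 SD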;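 note: Nile Red retained in pooled yeast measured as flow cytometry median fluorescence; higher means more Nile Red kept so more efflux inhibition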
# Numbers stand for hits; n = inactive; u = inconclusive; x = not tested or not shown; + = active, no number. Sampled rows, rich in hits. Any-hit rate of the full collection: about 4.7%. Unless noted, the rule behind the calls is not given here.
SMILES,eIF4H inh,PABP polyA inh,ALR inh,SUMO HTRF inh,MLLE-PAM2 inh,Efflux pump inh
COc1ccccc1-n1cc(-c2ccccc2)[nH]c1=S,n,n,n,n,n,n
COc1ccc(C2Nc3ccccc3NC3=C2C(=O)CC(C)(C)C3)cc1 (stereo not given),u,u,n,n,n,n
CCOc1ccc(-c2cc(C(=O)NN)[nH]n2)cc1,n,n,99,n,n,n
NNC(=O)c1cc2sccc2s1,n,n,98,n,n,n
CNS(=O)(=O)c1ccc2c(c1)oc(=O)c1cc(S(=O)(=O)NC)ccc12,n,n,n,n,n,n
Cc1ccc(C)c(CC(=O)N2CCCC(c3cc(C(=O)Nc4ccccc4Cl)no3)C2)c1 (stereo not given),x,x,x,x,n,x
C[C@@H]1CN([C@@H](C)CO)C(=O)CCCn2nncc2CO[C@H]1CN(C)Cc1cccc2c1OCCCO2,x,x,x,x,n,x
Cc1ccc(C2Nc3ccccc3NC3=C2C(=O)CC(C)(C)C3)c(O)c1 (stereo not given),u,n,n,n,n,n
COc1ccc(/C=N/NC(=O)C2COc3ccccc3O2)cc1OC (stereo not given),n,n,n,n,n,n
CCCCc1c(C)nc2ccccc2c1SCCC(=O)O,9.8,n,n,n,n,n
CN(C)/C=N/c1nc2nccc(-c3cccs3)n2n1,n,n,n,u,n,n
COC(=O)c1ccc(NC(=O)CSC2=NC(=O)C(c3ccccc3)C(=O)N2)cc1 (stereo not given),n,n,99,n,n,n
O=C(COC(=O)c1ccc[n+]([O-])c1)Nc1ccc([N+](=O)[O-])cc1Cl,x,x,n,x,n,n
CC(C)(C)OC(=O)C[C@@H]1C/C=C\C[C@@H](CC(=O)N[C@H](CO)Cc2ccccc2)C(=O)N2CCC[C@H]2COC1=O,x,x,n,x,n,n
COCCNC(=O)CSc1cc(-c2ccccc2)c2ccc(OC)cc2n1,n,n,97.0,n,n,n
COc1ccc(NC(=O)c2ccc(NCCN3C(=O)CCC3=O)c([N+](=O)[O-])c2)cc1,u,3.6,n,n,n,n
Cc1cccc(C(=O)N2CCCC(N3CCN(c4ccccc4)CC3)C2)n1 (stereo not given),n,n,98.0,n,n,n
CCOC(=O)Cc1cc(-c2ccc(O)cc2)nc2ccc3ccccc3c12,n,n,n,n,n,n
Cc1cc2cc3c(cc2nc1SCC(=O)O)CCC3,n,n,97.5,n,n,n
Cc1cccc(C(=O)N[C@H](C(=O)OCc2cc(=O)n3c(n2)sc2ccccc23)C(C)C)c1,85.4,+,n,n,n,n
COc1ccc(S(=O)(=O)/N=C2/NC(=O)/C(=C/c3ccco3)S2)cc1,n,n,99,n,n,n
Cc1nn2c(=S)[nH]nc2[nH]c1=O,n,n,95,n,n,n
S=C(NCCc1ccccn1)Nc1cccc(Cl)c1,n,n,97,n,n,n
COc1ccc(N2C(=O)CC(Nc3ccc(C)cc3)C2=O)cc1 (stereo not given),n,n,n,n,n,n
CC1CN(C(=O)N2c3ccccc3Sc3ccccc32)CC(C)O1 (stereo not given),n,n,99,n,n,n
SMILES,eIF4H inh,PABP polyA inh,ALR inh,SUMO HTRF inh,MLLE-PAM2 inh,Efflux pump inh
Cc1ccc2[nH]c(C(=O)NN=C3CCCCC3)c(-c3ccccc3)c2c1,n,n,x,n,n,n
O=c1[nH]c2cc3c(cc2cc1CN(Cc1ccccc1)Cc1nnnn1Cc1ccco1)OCCO3,n,n,x,n,n,x
Fc1ccc(-n2nnc(-c3ccnc4ccccc34)n2)cc1,n,n,n,n,n,n
COc1ccc(-n2c(SCC(=O)Nc3ccc(Br)cc3)nc(O)cc2=O)cc1,n,n,99,n,n,n
CC(C)(C)C(=O)NC(=S)NCc1ccccc1,n,n,n,n,n,n
CCCC(=O)n1nc(-c2ccc(C)cc2)nc1NCc1ccco1,n,n,89.6,n,n,n
